The source of these data is PubChem BioAssay AID1634 (National Center for Advancing Translational Sciences (NCATS), 2009).

Out of some 260,000 compounds screened, about 150 (0.058%) were called active. Entries that show only a call come without a potency. The call rests on the fitted dose curve; in most records, active means well fitted inhibition curve with a large enough effect; inconclusive means small, poorly fitted or top-dose-only effect; inactive means no such curve, though single readings can be large or run the other way. For the sample, actives were picked, then their nearest neighbours and some compounds at random.
Potency means the concentration at half of the fitted maximal effect.

Pyruvate kinase PKM (Homo sapiens), sequence (P14618 whole entry, looked up, canonical isoform): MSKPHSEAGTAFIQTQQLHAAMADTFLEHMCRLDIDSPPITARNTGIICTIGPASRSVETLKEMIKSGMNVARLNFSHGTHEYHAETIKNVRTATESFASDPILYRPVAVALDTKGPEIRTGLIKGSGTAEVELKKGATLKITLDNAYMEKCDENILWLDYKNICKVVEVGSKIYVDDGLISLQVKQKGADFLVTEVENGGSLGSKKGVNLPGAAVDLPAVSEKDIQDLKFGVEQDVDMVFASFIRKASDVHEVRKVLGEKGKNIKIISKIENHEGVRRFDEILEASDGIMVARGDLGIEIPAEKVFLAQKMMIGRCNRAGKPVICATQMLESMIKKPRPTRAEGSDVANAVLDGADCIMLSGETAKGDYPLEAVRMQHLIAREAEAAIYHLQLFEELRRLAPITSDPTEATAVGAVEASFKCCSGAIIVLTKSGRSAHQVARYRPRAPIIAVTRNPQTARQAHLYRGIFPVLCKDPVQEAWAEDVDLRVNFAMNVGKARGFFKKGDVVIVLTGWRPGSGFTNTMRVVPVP

This test concerns the target Pyruvate kinase PKM (Homo sapiens) (UniProt P14618). The experiment in a line: qHTS Assay for Inhibitors of Human Muscle isoform 2 Pyruvate Kinase. Further: nearly all actives have a fitted effect of over 60% in size. The following applies: purified PKM2, ATP generation, Kinase-Glo luminescence; series mostly up to 57.5 µM. The essentials: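 Coupled luciferase luminescence (Kinase-Glo) detects ATP generated from 0.1 mM ADP and 0.5 mM PEP in imidazole buffer pH 7.2 with KCl, MgCl2; 1 h at room temperature. Enzyme at intermediate activity; normalized to uninhibited and no-enzyme controls.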
A general note: qHTS replaces the single test concentration by a dilution series.
As to `Cc1ccc(NC(=O)c2cc(-c3ccc(C)o3)nc3ccccc23)nc1`, the Potency result is “inactive”. For the compound `O=C(NCc1ccco1)c1cccn2c(=O)c3c4c(sc3nc12)CCCC4`, the Potency result is “inactive”. Then `Cc1ccc(-c2nc(SCC(=O)Nc3ccccc3OC(F)F)c3c(C)c(C(=O)O)sc3n2)cc1`, with “inactive”. Then `NC(=S)c1ccc(C(N)=S)o1`, with “inactive”; and `COC(=O)c1[nH]c2ccccc2c1NC(=O)CN1CCCc2ccccc21`, with “inactive”. Then `N#Cc1nc(Cc2ccccc2)oc1NCCc1ccccc1`, with “inactive”; and `C=CCn1c(SCc2csc(C)n2)nc2scc(-c3ccc(C)o3)c2c1=O`, with “inactive”; and `Cc1ccc(NS(=O)(=O)c2ccc3c(c2)oc(=O)n3C)c(C)c1`, with “inactive”. Take `CCc1nnc(NC(=O)CSc2nc3c(c(=O)n2-c2ccccc2OC)SCC3)s1`: the Potency result was “inactive”.

With `O=C(Cc1cccs1)Nc1nnc(C2CC2)s1`, the Potency entry is “inactive”. Then `COc1ccc(OC)c(Nc2nc(-c3ccc(O)c(O)c3)cs2)c1`, with “inactive”; and `CC(C)CCn1cnc2c1c(=O)n(CC(=O)NC(N)=O)c(=O)n2Cc1ccccc1`, with “inactive”. In the case of `COc1cccc(CNC(=O)CCC2CCCN(C(=O)c3cc(C)[nH]n3)C2)c1` (stereo not drawn), the Potency result was “inactive”. Then `COc1ccc2[nH]c3c(=O)n(Cc4ccco4)cnc3c2c1`, with “inactive”; and `COC(=O)c1[nH]c2ccccc2c1NS(=O)(=O)c1ccc(OC)cc1OC`, with “inactive”; and `COc1ccc2c(c1)C=CC1(O2)N(CCO)c2ccccc2C1(C)C` (stereo not drawn), with “inactive”. Then `CC1=C/C(=N\OS(=O)(=O)c2ccccc2)C=CC1=O`, with “inactive”; and `CC(=O)Nc1cccc(OCC(=O)/C=C2\N(C)c3ccccc3C2(C)C)c1`, with “inactive”; and `C=C(C)C(=O)O[C@H]1C/C(C)=C\C(=O)/C=C(\C)[C@H](O)[C@@H]2OC(=O)C(=C)[C@@H]21`, with “inactive”. With `COc1ccc(C(=O)NC(=S)Nc2ccc(Cl)cn2)cc1OC`, the Potency entry is “inactive”.

On to `Cc1ccc(OS(=O)Nc2cccc3nccnc23)cc1` (stereo not drawn), for which the Potency entry was “inactive”. Then `Cn1c(-c2ccc(F)cc2)cnc1SCC(=O)NCc1ccco1`, with “inactive”; and `O=S(=O)(Nc1nccs1)c1ccc2c(c1)OCCO2`, with “inactive”. On to `CCc1nnc(NS(=O)(=O)c2ccc(NS(=O)(=O)c3ccccc3)cc2)s1`, for which the Potency entry was “inactive”. As for `O=C(Oc1ccc(-c2nc(-c3ccccn3)no2)cc1)c1ccccc1`, the Potency is 14.1 µM (active). For `O=C(c1ccc(-c2ccccc2)cc1)C1CCCN(C(=O)c2cncs2)C1` (stereo not drawn), the Potency entry was “inactive”. Then `CC(C)(C)C1C/C(=C/c2ccco2)C(=O)/C(=C/c2ccco2)C1` (stereo not drawn), with “inactive”; and `Cc1nnc(SCC2=C(C(=O)O)N3C(=O)C(NC(=O)Cn4nc(C)c(Cl)c4C)C3SC2)s1` (stereo not drawn), with “inactive”. For `Cc1ccnc(-n2sc3ccccc3c2=O)n1`, the Potency result is “inactive”.

For `Cc1nc(SCC(=O)N2CC(=O)Nc3ccccc32)c2c(C)c(C)sc2n1`, the Potency entry is “inactive”. Then `Cn1ncc(N2CCN(S(=O)(=O)c3ccc(Br)cc3)CC2)c(Cl)c1=O`, with “inactive”; and `Cc1cccc(C)c1NC1=NC(=S)N(c2ccc(N(C)C)cc2)C1(C)C`, with “inactive”; and `CC1=C(C)CC2C(=O)N(c3cccc4ccccc34)C(=O)C2C1` (stereo not drawn), with “inactive”. For the compound `CN(CCc1ccccc1)c1ccc([N+](=O)[O-])cn1`, the Potency entry is “inactive”.

For `COc1ccc(C(=O)/C=C/Nc2ccccn2)cc1`, the Potency is 15.8 µM (active). Then `O=C(CN1CCN(S(=O)(=O)c2ccc(F)cc2)CC1)NC1CC1`, with “inactive”; and `COc1ccc(S(=O)(=O)Nc2ccc(F)cc2)c(C)c1C`, with “inactive”. Then `Nc1nc(SCC(=O)N2CCN(S(=O)(=O)c3ccc(Cl)cc3)CC2)n[nH]1`, with “inactive”.
